# In PubChem BioAssay (EPA / NIEHS):
# Some compounds were tested as several samples or in several runs, with calls that do not always agree. Activity calls are given as the source filed them. The calls were made as follows: active = hit-call score of the fitted dose curve at least 0.9, where 1 is the maximum; inactive = score below 0.9. Peptide text beside a SMILES is read from it.
# Experiments:
# [1] = CCTE_Shafer_MEA_dev_correlation_coefficient_mean: CCTE's Neural Network Formation Assay for Mean Correlation Coefficient, Shafer Lab (AID 2284093);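 as to AC50: well mean pairwise spike train correlation integrated as AUC over recording days 5 to 12; potency fitted for loss of correlation relative to DMSO vehicle wells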
# Summary of the method: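 Spontaneous activity recorded on days 5, 7, 9 and 12 post-plating; pairwise spike correlations are averaged across active electrodes and collapsed to an area-under-curve. Rat cortical cultures are dosed from plating through 12 days, with compound renewed at media changes.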
# [2] = IUF_NPC1b_proliferation_BrdU_72hr: Leibniz Research Institute for Environmental Medicine (IUF) 72-hour Neural Progenitor Cell Bromodeoxyuridine (BrdU) Proliferation Assay (NPC1b) (AID 2284207)
# Summary of the method: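 Luminescent BrdU ELISA measured DNA synthesis during the last 16 h of a 72 h exposure of primary human neural progenitor spheres grown with EGF and FGF. Signal was fitted relative to DMSO controls.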
# [3] = IUF_NPC1a_proliferation_area_72hr: Leibniz Research Institute for Environmental Medicine (IUF) 72-hour Neural Progenitor Cell Proliferation Area Assay (NPC1a) (AID 2284208)
# Summary of the method: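 Spheres of 0.3 mm are plated singly in growth-factor medium and exposed from day 0. After three days at 37C and 5% CO2, sphere area is measured by phase contrast imaging, with activity referenced to DMSO.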
# [4] = IUF_NPC1_viability_72hr: Viability Assessment at 72 hours in the Leibniz Research Institute for Environmental Medicine (IUF) Neural Progenitor Cell Proliferation Assay (NPC1) (AID 2284209)
# Summary of the method: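 Viability was measured by resazurin-to-resorufin fluorescence (alamar blue) after 72 h of continuous exposure without compound renewal. Each well held one hNPC sphere (gestational week 16-19 fetal cortex, 0.25-0.35 mm) cultured in EGF/FGF proliferation medium at 37C and pH 7.2-7.6.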
# [5] = CCTE_Mundy_HCI_Cortical_Synap_Neur_Matur_NeuriteSpotCountPerNeuriteLength: CCTE's Synaptogenesis and Neurite Maturation Assay in rat cortical cells for Neurite Spot Count per Neurite Length, Mundy Lab (AID 2284210)
# Summary of the method: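 Read-out: synaptophysin puncta counted along MAP2-stained neurites, normalised to neurite length, by automated high-content imaging. Rat cortical cells; AraC DIV 5; chemical dosing DIV 7; termination DIV 12. DMSO baseline.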
# [6] = CCTE_Mundy_HCI_Cortical_Synap_Neur_Matur_BPCount: CCTE's Synaptogenesis and Neurite Maturation Assay in rat cortical cells for Branch Point Count, Mundy Lab (AID 2284211)
# Summary of the method: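 HCI read-out of branch points from MAP2/synaptophysin/Hoechst immunofluorescence; rat cortical cultures, AraC DIV 5, dosing DIV 7, fixed DIV 12; fit in positive direction vs DMSO baseline.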
# [7] = CCTE_Mundy_HCI_Cortical_NOG_NeuriteCount: CCTE's Neurite Outgrowth Assay in rat cortical cells for Neurite Count, Mundy Lab (AID 2284212);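 also: cells fixed about two days after chemical exposure began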
# Summary of the method: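 Rat cortical primary cells; compound added 2 h post-plating, 1/10 dilution of working solution. Anti-betaIII-tubulin/AF488 ICC; ArrayScan neurite count vs DMSO.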
# [8] = CCTE_Mundy_HCI_Cortical_NOG_NeuriteLength: CCTE's Neurite Outgrowth Assay in rat cortical cells for Neurite Length, Mundy Lab (AID 2284213)
# Experimental: CCTE_Mundy_HCI_Cortical_NOG is a multiplexed, cell-based-readout assay that uses rat primary cortical cells with measurements taken at 50.33 hours after chemical dosing in a microplate: 96-well plate.CCTE_Mundy_HCI_Cortical_NOG_NeuriteLength is one of four components of the CCTE_Mundy_HCI_Cortical_NOG assay. It measures neurite outgrowth related to the neurite length using High Content Imaging of fluorescently labelled markers.[…] Using a type of morphology reporter, loss -of-signal activity can be used to understand developmental effects.
# Exposure starts 2 hours post-plating by adding 10 ul of the working solution to 90 ul of media in the wells for a 1/10 dilution. Forty-eight hours after chemical treatment cells are fixed by direct addition of 100 ul of warm (37C) Dulbecco's phosphate buffered saline (DPBS) fixative solution containing 8% paraformaldehyde, 8% sucrose, and 0.1% of 3 mg/ml Hoechst 33342 into each well. Primary antibodies are prepared by dilution in Immunocytochemical Staining Buffer (ISB), 10X Dulbecco's PBS, 0.1% Saponin, 5% Bovine Serum Albumin, 0.5% NaN3 (Sodium Azide) and betaIII-tubulin (rabbit anti-betaIII-tubulin, 1:800) followed by Alexa Fluor-488 secondary (1:500) to label neuronal cell bodies and neurites. A Cellomics ArrayScan VTi HCS Reader is used for automated image acquisition and analysis of neurite outgrowth.
# [9] = CCTE_Mundy_HCI_Cortical_Synap_Neur_Matur_NeuriteLength: CCTE's Synaptogenesis and Neurite Maturation Assay in rat cortical cells for Neurite Length, Mundy Lab (AID 2284214)
# Summary of the method: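 Neurite length quantified by automated high-content imaging of MAP2, synaptophysin and Hoechst staining. Rat cortical cells received chemical from DIV 7 to DIV 12 […], glial growth arrested by AraC at DIV 5; DMSO baseline.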
# [10] = UKN2_HCS_IMR90_neural_migration: University of Konstanz (UKN) Leist Lab Neural Crest Cell Migration Assay in human induced IMR90 Pluripotent Stem Cells (UKN2) (AID 2284204); details: actives raise or lower the signal
# Summary of the method: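 Stopper-exclusion migration (cMINC), human iPSC-derived neural crest cells; N2-S + EGF/FGF; compound added 24 h post-stopper removal, 24 h exposure. Readout: calcein-AM/Hoechst 30 min, HCS fluorescence imaging; bidirectional fitting, DMSO baseline.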
Compound,outcome [1],outcome [2],outcome [3],outcome [4],outcome [5],outcome [6],outcome [7],outcome [8],outcome [9],AC50 [1],outcome [10],AC50 [2]
Cc1c(C(=O)c2c[nH]n(C)c2=O)ccc(S(C)(=O)=O)c1C1=NOCC1,inactive,inactive,inactive,inactive,inactive,inactive,inactive,inactive,inactive,,,
COC(=O)[C@H](Cc1ccccc1)NC(=O)[C@@H](N)CC(=O)O (H-Asp-Phe-OMe),inactive,,,,inactive,inactive,inactive,inactive,inactive,,,
C[N+](C)(C)CCCNS(=O)(=O)C(F)(F)C(F)(F)C(F)(F)C(F)(F)C(F)(F)C(F)(F)C(F)(F)C(F)(F)F,inactive,,,,,,,,,4.2 µM (active),,
Cc1noc(NS(=O)(=O)c2ccc(N)cc2)c1C,inactive,,,,inactive,inactive,inactive,inactive,inactive,,,
CCCCNS(=O)(=O)c1ccccc1,inactive,,inactive,inactive,inactive,inactive,inactive,inactive,inactive,,inactive,11.9 µM (active)
